# Results published in the OligoGym collection.
# Target: MPHOSPH9
# Test: pooled miR-30 sensor sort-seq; sequence = guide strand
# Settings: shRNA
# Also: reference of the scale not given here.
row,Sequence,sensor-assay potency score (higher = more potent)
1,TAACGTAGGATCTAGAGTCAGG,-0.553
2,TAGATCTTGAACCTCCATCTTC,-0.263
3,TATTTGTTTAGAAACAAGCTGC,0.128
4,TTAAAGACACATGACACTCTTC,0.499
5,TTGAGCTTCTTTATCATCTGAG,0.656
6,TTACAATGTAGAACAAGTCTAT,0.128
7,TTTGGTGACACATCTGTGGAAG,-0.32
8,TTGTTGATGAACTTCCAGGTGA,-0.421
9,TTGCTTGTGAAAATGAGTCTAT,-0.111
10,TTTATCAACAAGCTTGTTGATG,-0.498
11,TTGTTTAGAAACAAGCTGCTTC,0.601
12,TTCATCTACAGTGTTGACCGAG,0.377

# Target: MPST
# Test: as above
# Settings: shRNA
row,Sequence,sensor-assay potency score (higher = more potent)
1,TCGATGTCGAAGAAAGCGGCGC,-0.934
2,TACCACTCCACCCAGGAGCCAT,-1.23
3,TGAAGAAACACTCTCTTGGTGA,-0.0211
4,TTAGACAGGTCCACTTTCTTCT,0.441
5,TAGGTCTTGATGAAGGCGGGGT,0.122
6,TTCTCCTTGATGTCCTCGTAGG,-1.08
7,TTGATGTCCTCGTAGGTCTTGA,-0.443
8,TGAGTGAAGAAACACTCTCTTG,-1.53
9,TTGAGTGAAGAAACACTCTCTT,0.653
10,TCGTAGGTCTTGATGAAGGCGG,-0.615
11,TCGTAGATCACGACGTGGGTGG,-0.279
12,TTCTCCTGGAACAGATGGCGGA,-0.871

# Target: MPZL1
# Test: as above
# Settings: shRNA
row,Sequence,sensor-assay potency score (higher = more potent)
1,TTGTGTACCATTTGCCACGAAG,-1.44
2,TTTCTATGTTGATTGATGCATC,-0.949
3,TATTTATACATATCCTTTGTAC,-0.807
4,TTGACATCACAGATATAGGTGC,0.0652
5,TTTTCTATGTTGATTGATGCAT,-0.358
6,TATTCTCTTAATTCTTTCGGAT,-0.74
7,TTTGACATCACAGATATAGGTG,0.376
8,TTTTCTACGACATAGAGCCTAA,-0.79
9,ATATTTTCTATGTTGATTGATG,-0.933
10,TACACCACAGACTCTGACTTGT,0.413
11,TAACTGTGCATATATGACTGGG,-0.763
12,TTTTTCTACGACATAGAGCCTA,-0.173
